Source: PubChem BioAssay
CHRM1 agonist: human M1 muscarinic receptor agonists, primary screen, Fluo-8 calcium fluorescence, CHO-K1 cells, HTS | Muscarinic acetylcholine receptor M1 (Homo sapiens), P11229 | CHO-K1 hM1, agonist mode; 0% DMSO, 100% acetylcholine EC100 | activation, % at 3 µM | 360,000 tested, 0.33% active | AID 588814, 2011;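 active means activation above the run's mean compound activation plus 3 SD, cut at about 16% in these data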;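 further: peak over basal fluorescence ratio within a 140 s kinetic read after compound addition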
Target sequence (P11229 whole entry, looked up): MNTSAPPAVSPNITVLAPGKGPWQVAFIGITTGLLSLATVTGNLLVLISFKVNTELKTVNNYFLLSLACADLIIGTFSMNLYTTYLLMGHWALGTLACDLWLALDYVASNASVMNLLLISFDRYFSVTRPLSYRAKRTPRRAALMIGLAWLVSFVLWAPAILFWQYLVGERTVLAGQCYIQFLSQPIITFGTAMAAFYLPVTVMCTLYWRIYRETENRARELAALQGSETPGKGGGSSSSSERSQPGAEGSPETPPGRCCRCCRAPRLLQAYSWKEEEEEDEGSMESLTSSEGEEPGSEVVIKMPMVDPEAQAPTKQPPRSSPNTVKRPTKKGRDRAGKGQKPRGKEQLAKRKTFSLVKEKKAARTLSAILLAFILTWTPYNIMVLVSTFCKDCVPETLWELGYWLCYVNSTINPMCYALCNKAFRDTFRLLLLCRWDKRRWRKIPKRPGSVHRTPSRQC
M1 antag: human M1 muscarinic receptor antagonists, primary screen, CHO-K1 cells, Fluo-8 calcium fluorescence, 1536-well | inhibition, % at 3 µM | 360,000 tested, 1.3% active | CHO-K1 hM1, ACh EC80 antagonist | Muscarinic acetylcholine receptor M1 (Homo sapiens), P11229;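 active means percent inhibition above its own plate's cutoff, namely the mean of that plate's compound wells plus 3 SD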;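 further: peak over basal fluorescence ratio during 140 s after agonist addition; 0% = ACh EC80 plus DMSO and 100% = DMSO alone without agonist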
CHO-K1 Ca PAM: nonselective calcium activators in parental CHO-K1 cells, primary screen, counter-screen for M1 PAM project, cell-based, Fluo-8 calcium fluorescence, full deck, 1536-well | ATP EC20; 0% at ATP EC20, 100% at ATP max | activation, % at 3 µM | 360,000 tested, 0.02% active;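 active means activation above the run cutoff, the mean activation of all test compounds plus 3 SD, cut at about 40% in these data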;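 further: peak over basal fluorescence ratio in a 140 s read after ATP addition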
M1 ag parental: counter-screen for M1 agonists: effect in parental CHO-K1 cells; Fluo-8 calcium fluorescence; scaled to maximal ATP response, vehicle zero; activation, % at 3 µM; 360,000 tested, 0.48% active; in the data active means activation above about 15%;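 further: untransfected CHO-K1 host cells lacking M1 receptor as counterscreen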
CHO-K1 Ca antag: M1 antagonist counterscreen hit in parental CHO-K1 cells; ATP-induced calcium, Fluo-8 fluorescence; inhibition, % at 3 µM; 360,000 tested, 0.6% active;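 active means inhibition above a per-plate cutoff, the plate's mean sample inhibition plus 3 SD, cut at about 24% in these data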;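 further: 0% = DMSO plus EC80 ATP and 100% = DMSO alone without ATP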
CHRM1 PAM: human M1 muscarinic receptor positive allosteric modulators, primary screen, CHO-K1 cells, Fluo-8 calcium fluorescence, 1536-well | Muscarinic acetylcholine receptor M1 (Homo sapiens), P11229 | CHO-K1 hM1, ACh EC20; 0% = ACh EC20, 100% = maximal ACh | activation, % at 3 µM | 360,000 tested, 0.088% active | AID 588819, 2011; in the data active means activation above about 19%, passing the limit was not always enough
An asterisk follows results filed as active. Rows were chosen to be rich in hits. Some 2.3% of all compounds tested hit in one or more screens of this group.

`C[C@H]1CN([C@@H](C)CO)C(=O)CCCn2cc(nn2)CO[C@@H]1CN(C)C(=O)c1ccncc1` gave CHRM1 agonist -3, M1 antag -7, CHO-K1 Ca PAM 22, M1 ag parental 0, CHO-K1 Ca antag -22 and CHRM1 PAM 5.
For CN(CCCCOc1ccc(F)cc1)Cc1ccccc1 the results were CHRM1 agonist -7, M1 antag 12, CHO-K1 Ca PAM 15, M1 ag parental 1, CHO-K1 Ca antag -14 and CHRM1 PAM -12.
OCCN1CCN(c2ncnc3c2ncn3[C@H]2CN(Cc3ccccc3)C[C@@H](CO)O2)CC1 was read as CHRM1 agonist -4, M1 antag -13, CHO-K1 Ca PAM 8, M1 ag parental 0, CHO-K1 Ca antag -7 and CHRM1 PAM 7.
For CCOC1=C2CN(S(=O)(=O)c3ccc(C)cc3)[C@@H](c3ccc(CC)cc3)C[C@H]2[C@H]2C(=O)N(c3ccccc3)C(=O)[C@H]2C1 the results were CHRM1 agonist -1, M1 antag -9, CHO-K1 Ca PAM 25, M1 ag parental 1, CHO-K1 Ca antag -2 and CHRM1 PAM 7.
Screening Cc1ccc(N(c2ncnc(N)c2[N+](=O)[O-])C2CCCCC2)cc1 returned CHRM1 agonist -7, M1 antag 49*, CHO-K1 Ca PAM -3, M1 ag parental 0, CHO-K1 Ca antag -8 and CHRM1 PAM -22.
Screening CCC1CCCCN1CCCNC(=O)CSc1nc2nc(C)c(Cc3ccccc3Cl)c(C)n2n1 (stereo not given) returned CHRM1 agonist -5, M1 antag 51*, CHO-K1 Ca PAM 17, M1 ag parental 1, CHO-K1 Ca antag -8 and CHRM1 PAM -23.
For CCOc1ccc(NC(=S)N2CCC(NC(=O)c3ccco3)CC2)cc1 the results were CHRM1 agonist -8, M1 antag -2, CHO-K1 Ca PAM 3, M1 ag parental 0, CHO-K1 Ca antag -10 and CHRM1 PAM 3.
O=C(NOC(=O)c1c(F)cccc1Cl)c1ccc(Cl)c(Cl)c1 was read as CHRM1 agonist -3, M1 antag 3, CHO-K1 Ca PAM 1, M1 ag parental 6, CHO-K1 Ca antag -3 and CHRM1 PAM 3.
`Cn1c(CN2CCOCC2)nc2cc(NC(=O)COc3ccccc3)ccc21` gave CHRM1 agonist -7, M1 antag -2, CHO-K1 Ca PAM 13, M1 ag parental 2, CHO-K1 Ca antag -12 and CHRM1 PAM 6.
For CCc1ccc(N=C2NC(=O)/C(=C/c3cc(OC)c(O)c(OC)c3)S2)cc1 the results were CHRM1 agonist 1, M1 antag 7, CHO-K1 Ca PAM 4, M1 ag parental 12, CHO-K1 Ca antag 1 and CHRM1 PAM -4.
`COc1ccc(S(=O)(=O)N2CCCCC2)cc1NS(=O)(=O)c1ccc(CNC(C)=O)cc1` gave CHRM1 agonist 0, M1 antag 4, CHO-K1 Ca PAM -13, M1 ag parental 0, CHO-K1 Ca antag 5 and CHRM1 PAM -8.
For COc1ccc(CC(=O)Nc2ccc(NC(=O)c3ccccc3F)cc2)cc1 the results were CHRM1 agonist 27*, M1 antag 1, CHO-K1 Ca PAM 23, M1 ag parental 2, CHO-K1 Ca antag -13 and CHRM1 PAM 4.
`O=C(Nc1nnc(-c2ccccc2)o1)c1nc2ccccc2s1` gave CHRM1 agonist 66*, M1 antag -2, CHO-K1 Ca PAM 26, M1 ag parental 8, CHO-K1 Ca antag -12 and CHRM1 PAM -9.
For Cc1ccc(C)c(S(=O)(=O)N2CCCC2CNC(=O)C(=O)NCCc2ccccc2)c1 (stereo not given) the results were CHRM1 agonist 0, M1 antag 31*, CHO-K1 Ca PAM 8, M1 ag parental 10, CHO-K1 Ca antag 9 and CHRM1 PAM -12.
